Data from PubChem BioAssay (Tox21).
Records with an inconclusive call do not appear. Entries that show only a call come without a potency. The source made the active and inactive calls. Calls follow the shape of the full dose curve.

Molecular target: Vitamin D3 receptor (Homo sapiens) (UniProt P11473)
Assay: qHTS assay to identify small molecule agonists of the vitamin D receptor (VDR) signaling pathway (AID 743222)
Settings: HEK293T VDR-UAS-bla, beta-lactamase FRET ratio, 16 h; series mostly up to 63.5 µM
How it was run: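 Tox21 cell reporter format: VDR-bla line, 16 h compound exposure in 5% CO2 at 37C, then fluorescence intensity after 2 h with LiveBLAzer B/G FRET substrate.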

Chain of Vitamin D3 receptor (Homo sapiens) (P11473 whole entry, looked up): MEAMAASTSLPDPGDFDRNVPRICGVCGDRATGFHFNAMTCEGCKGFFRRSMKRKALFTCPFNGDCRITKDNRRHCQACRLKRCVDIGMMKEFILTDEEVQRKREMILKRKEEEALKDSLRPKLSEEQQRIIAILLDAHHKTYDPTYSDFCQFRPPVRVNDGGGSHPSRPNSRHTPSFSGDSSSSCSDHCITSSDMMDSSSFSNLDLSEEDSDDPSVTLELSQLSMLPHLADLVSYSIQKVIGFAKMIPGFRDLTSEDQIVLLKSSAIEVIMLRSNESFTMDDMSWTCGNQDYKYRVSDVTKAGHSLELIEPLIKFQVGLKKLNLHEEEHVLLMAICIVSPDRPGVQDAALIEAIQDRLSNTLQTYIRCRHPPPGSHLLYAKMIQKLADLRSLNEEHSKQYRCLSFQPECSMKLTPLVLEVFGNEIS

Compound | Potency
O=C(O)c1ccc2cc(C(=O)O)ccc2c1 | inactive
CCC(C)(CCC(C)C)C(=O)[O][Sn]([CH3])([CH3])[O]C(=O)C(C)(CC)CCC(C)C (configuration not stated) | inactive
CCN(CCN)c1cccc(C)c1 | inactive
COCCOc1cc2cc(C(=O)NC3CCN(C(C)C)CC3)n(CC(=O)Nc3ccc(Cl)cn3)c2cn1 | inactive
COc1cccc(OC)c1C(=O)O | inactive
CCCC(=O)OCOC(=O)C1=C(C)NC(C)=C(C(=O)OC)C1c1cccc(Cl)c1Cl (configuration not stated) | inactive
Clc1ccnc(Cl)n1 | inactive
CCO[Si](OCC)(OCC)OCC | inactive
Oc1ccccc1O | inactive
OC1CCCc2ccccc21 (configuration not stated) | inactive
CCCC(=O)OC(C)(C)Cc1ccccc1 | inactive
O=C(Nc1ccc2c(O)c(N=Nc3ccc(N=Nc4ccc(S(=O)(=O)O)cc4)cc3)c(S(=O)(=O)O)cc2c1)c1ccccc1 | inactive
S=C([S-])NCCNC(=S)[S-].S=C([S-])NCCNC(=S)[S-].[Mn+2].[Zn+2] | inactive
NC(=S)NC(N)=S | inactive
CC(C)NC[C@@H](O)COc1ccc(CC(N)=O)cc1 | inactive
O=C1c2ccccc2C(=O)N1SC1CCCCC1 | inactive
CC[C@H](C)COC(=O)/C=C/c1ccc(N=Cc2ccc(OC)cc2)cc1 | inactive
